This is a sample that favours compounds with a hit; in the whole collection about 4.1% have one here.
DAX1 inh-1: DAX1 (NR0B1) inhibitors, primary screen, cell-based, HEK293, Gal4-DAX1, luciferase luminescence; Nuclear receptor subfamily 0 group B member 1 (Homo sapiens), P51843; HEK293 Gal4-DAX1 luciferase reporter; inhibition, % at 6.75 µM; actives 0.99% (n = 340,000);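 active means inhibition above the mean over all tested compounds plus 3 SD, cut at about 4.2% in these data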;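 further: 0% = DAX1-transfected cells with DMSO and 100% = empty-vector control cells with DMSO; inhibition shows as a rise in luminescence from relieved DAX1 repression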
Target sequence (P51843 207-470 limits assumed): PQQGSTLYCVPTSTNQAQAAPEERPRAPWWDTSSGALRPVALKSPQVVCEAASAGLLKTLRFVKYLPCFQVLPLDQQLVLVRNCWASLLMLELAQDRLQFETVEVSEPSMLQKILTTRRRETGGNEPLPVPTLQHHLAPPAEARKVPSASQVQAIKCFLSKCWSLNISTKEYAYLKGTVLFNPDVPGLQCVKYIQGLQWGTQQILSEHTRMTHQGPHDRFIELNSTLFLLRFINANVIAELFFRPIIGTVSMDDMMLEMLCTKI
DAX1 inh-2: DAX1 (NR0B1) inhibitors on StAR promoter, primary screen, cell-based, luminescence, SF-1 (NR5A1), full-length DAX-1. HEK293T StAR-luciferase reporter, SF-1/DAX-1 repression relief. inhibition, % at 6.8 µM. actives 1.1% (n = 370,000);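 active means inhibition above the mean over all tested compounds plus 3 SD, cut at about 3.6% in these data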;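 further: 0% = DAX-1 cells with DMSO and 100% = cells lacking DAX-1 with DMSO; higher inhibition means more luminescence from relief of DAX-1 repression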
hgDAF12 agonist: H. glycines DAF-12 receptor agonists, primary screen, cell-based, luminescence, HEK293, GAL4 fusion, UAS-luciferase. AID 687014, 2013. Nuclear hormone receptor DAF-12 (Heterodera glycines), GAL4 fusion. activation, % at 6.8 µM. HEK293 GAL4-hgDAF12 UAS-luciferase reporter, agonist luminescence; normalized to butyrate control. actives 1.8% (n = 370,000);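 active means activation above a cutoff set at the mean of all screened compounds plus 3 SD, cut at about 10% in these data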;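 further: 0% = DMSO wells and 100% = sodium butyrate wells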
ssDAF12 agonist: S. stercoralis DAF-12 nuclear receptor activators, primary screen, cell-based, luminescence, HEK293, GRIP1 co-expression, lit1-tk-luc; AID 652126, 2013; HEK293 ssDAF-12/GRIP1 lit1-tk-luc reporter; % of 3 µM dafachronic acid response; actives 1% (n = 370,000); activation, % at 6.8 µM; Nuclear hormone receptor DAF-12 (Strongyloides stercoralis);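 active means activation above the mean over all tested compounds plus 3 SD, cut at about 0.9% in these data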;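 further: 0% = DMSO-only wells and 100% = 3 µM delta7-dafachronic acid wells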
hcDAF12 agonist: H. contortus DAF-12 nuclear receptor activators, primary screen, cell-based, luminescence, HEK293, lit1-tk-luc reporter; actives 1.4% (n = 370,000); HEK293 hcDAF-12 lit1-tk-luc reporter; 0% DMSO, 100% Δ7-dafachronic acid; activation, % at 6.8 µM;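 active means activation above the mean of all tested compounds plus 3 SD, cut at about 5.5% in these data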;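 further: 100% = response to 3 µM Δ7-dafachronic acid high control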
Numbers without * were called inactive.

For CC(C)Sc1ccc(C(=O)Nc2ccc(F)cc2F)cn1 the results were DAX1 inh-1 2, DAX1 inh-2 1, hgDAF12 agonist 12*, ssDAF12 agonist -1 and hcDAF12 agonist 1.
Screening Cc1ccc(OCCCCCN2CCOCC2)c(Cl)c1 returned DAX1 inh-1 4.9*, DAX1 inh-2 0, hgDAF12 agonist 3, ssDAF12 agonist 0 and hcDAF12 agonist 0.
`O=c1[nH]c(Cc2ccccc2)nc2c1oc1ccccc12` gave DAX1 inh-1 0, DAX1 inh-2 0, hgDAF12 agonist -2, ssDAF12 agonist -2 and hcDAF12 agonist -1.
`C#CCOCCOCCOCCNc1nc(N2CCN(C(=O)Cn3cc(CCCN=C(N)N)nn3)CC2)nc(N2CCN(C(=O)[C@H](CCCCN)n3cc(CCCC)nn3)CC2)n1` gave DAX1 inh-1 1, DAX1 inh-2 0, hgDAF12 agonist 12*, ssDAF12 agonist -1 and hcDAF12 agonist 0.
`NC(=O)c1ccccc1NC(=O)/C=C/c1ccccc1` gave DAX1 inh-1 0, DAX1 inh-2 3, hgDAF12 agonist 11*, ssDAF12 agonist 0 and hcDAF12 agonist 2.
COC(=O)c1sccc1NC(=O)c1cc(-c2ccc(C)cc2)nc2ccccc12 was read as DAX1 inh-1 0, DAX1 inh-2 1, hgDAF12 agonist 0, ssDAF12 agonist 1.1* and hcDAF12 agonist 0.
Screening Cc1ccc(C(=O)Nc2cccc(-c3ccc(N4CCOCC4)nn3)c2)cc1 returned DAX1 inh-1 1, DAX1 inh-2 4.5*, hgDAF12 agonist 5, ssDAF12 agonist 0 and hcDAF12 agonist 2.
For Cc1sc2nc3c4ccccc4c(NCc4ccco4)nn3c(=O)c2c1C the results were DAX1 inh-1 3, DAX1 inh-2 3, hgDAF12 agonist 14*, ssDAF12 agonist 0 and hcDAF12 agonist 7.5*.
For c1ccc2[nH]c(SCC3CCCCO3)nc2c1 (centres undefined) the results were DAX1 inh-1 1, DAX1 inh-2 2, hgDAF12 agonist 11*, ssDAF12 agonist 0 and hcDAF12 agonist 3.
Screening c1ccc(CN2CCOCC2)cc1 returned DAX1 inh-1 0, DAX1 inh-2 0, hgDAF12 agonist 0, ssDAF12 agonist -1 and hcDAF12 agonist 1.
COc1cc(NC(=O)C2CCCN2S(=O)(=O)c2cccc3cccnc23)cc(OC)c1OC (centres undefined) was read as DAX1 inh-1 4.6*, DAX1 inh-2 0, hgDAF12 agonist 0, ssDAF12 agonist -1 and hcDAF12 agonist -1.
`O=C1N[C@@H](Cc2ccccc2)C(=O)N2[C@H]1CSCCS2(=O)=O` gave DAX1 inh-2 0, hgDAF12 agonist -1, ssDAF12 agonist -1 and hcDAF12 agonist 0.
CN=CC1=C(O)C(C(=O)OC)C(C)(C)CC1=O (centres undefined) was read as DAX1 inh-1 4.3*, DAX1 inh-2 0, hgDAF12 agonist 1, ssDAF12 agonist -1 and hcDAF12 agonist -1.
For CNc1nc(Cl)nc2c1ncn2-c1ccccc1 the results were DAX1 inh-1 4.6*, DAX1 inh-2 -1, hgDAF12 agonist 4, ssDAF12 agonist -1 and hcDAF12 agonist 0.
Screening Cc1cccnc1NC(N)=S returned DAX1 inh-1 1, DAX1 inh-2 0, hgDAF12 agonist 2, ssDAF12 agonist -1 and hcDAF12 agonist 0.
`O=C(NCc1ccco1)c1c2c(nc3ccccc13)CCC2` gave DAX1 inh-1 3, DAX1 inh-2 0, hgDAF12 agonist 1, ssDAF12 agonist -1 and hcDAF12 agonist 2.
`O=C(O)Cn1cc(C(=S)N2CCCCC2)c2ccccc21` gave DAX1 inh-1 6.2*, DAX1 inh-2 1, hgDAF12 agonist 0, ssDAF12 agonist -2 and hcDAF12 agonist 3.
CCc1ccc(N2CC34C=CC(O3)C(C(=O)OC(C)C)C4C2=O)cc1 (centres undefined) was read as DAX1 inh-1 1, DAX1 inh-2 0, hgDAF12 agonist 0, ssDAF12 agonist -1 and hcDAF12 agonist -1.
For O=C(NCCCn1ccnc1)Nc1ccc(Cl)c(Cl)c1 the results were DAX1 inh-1 0, DAX1 inh-2 1, hgDAF12 agonist 0, ssDAF12 agonist -1 and hcDAF12 agonist 5.8*.
CNc1ccc(-c2cccc(C#N)c2)cn1 was read as DAX1 inh-2 0, hgDAF12 agonist 2, ssDAF12 agonist -2 and hcDAF12 agonist -1.
Screening Cc1cc(O)ccc1Nc1nc(-c2cccnc2)cs1 returned DAX1 inh-1 1, DAX1 inh-2 2, hgDAF12 agonist 12*, ssDAF12 agonist 0 and hcDAF12 agonist 2.
For Cc1ccnc2nc(C(=O)Nc3nc(-c4ccccn4)cs3)nn12 the results were DAX1 inh-1 8.3*, DAX1 inh-2 0, hgDAF12 agonist -1, ssDAF12 agonist -1 and hcDAF12 agonist -1.
For Cc1ccc(C(=O)NCC(=O)NCCCc2ccccc2)s1 the results were DAX1 inh-1 -1, DAX1 inh-2 0, hgDAF12 agonist -1, ssDAF12 agonist -1 and hcDAF12 agonist 0.
`O=C(CSc1nnc(NC(=O)c2ccccc2F)s1)NC1CCCC1` gave DAX1 inh-1 1, DAX1 inh-2 1, hgDAF12 agonist 3, ssDAF12 agonist 0 and hcDAF12 agonist 1.
For Cc1cccc(NC(=S)NCCc2ccccc2)c1C the results were DAX1 inh-1 -1, DAX1 inh-2 0, hgDAF12 agonist 0, ssDAF12 agonist -2 and hcDAF12 agonist 1.
Cc1ccc(NC(=O)C(=O)NCC2CCCO2)cc1C (centres undefined) was read as DAX1 inh-1 5.8*, DAX1 inh-2 3, hgDAF12 agonist 5, ssDAF12 agonist 0 and hcDAF12 agonist 2.
N/C(Cc1ccc(Cl)cc1Cl)=N\OC(=O)c1ccccc1F was read as DAX1 inh-1 0, DAX1 inh-2 0, hgDAF12 agonist 4, ssDAF12 agonist -1 and hcDAF12 agonist 6.0*.
For CC(=O)Nc1ccc(NC(=O)Oc2ccccc2)cc1 the results were DAX1 inh-1 -1, DAX1 inh-2 0, hgDAF12 agonist 3, ssDAF12 agonist 0 and hcDAF12 agonist -1.
For COc1ccc(CNC(=O)[C@H](Cc2ccccc2)NC(=O)C2CCN(C(=O)[C@H](C)N)CC2)cc1 the results were DAX1 inh-1 5.0*, DAX1 inh-2 0, hgDAF12 agonist 3, ssDAF12 agonist -1 and hcDAF12 agonist 2.
`CC1CCc2c(sc(/N=C/N(C)C)c2C#N)C1` (centres undefined) gave DAX1 inh-1 4.7*, DAX1 inh-2 0, hgDAF12 agonist 6, ssDAF12 agonist -1 and hcDAF12 agonist 1.
